Experimental data taken from the supplement of paper PMC10681739.

Tests used:
RUNX1 [1] = target: RUNX1 (UniProt Q01196); experiment: RUNX1 binding intensity (PBM fluorescence), RUNX1 alone (arbitrary fluorescence units); higher = stronger binding; details: RUNX1 concentration 2 nM; ETS1 concentration 0 nM
Procedure: (§1)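 Cooperative gcPBM on 36-bp genomic probes with neighbouring ETS1 and RUNX1 sites. Recombinant human RUNX1 (2 nM) was incubated alone or with ETS1 (25 nM) and detected with anti-RUNX1 antibody plus Alexa488 secondary. Values are medians over 4 replicate spots; the RUNX1+ETS1 data were normalised to the RUNX1-only data. The probes sit in constant array flanks that are not printed.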

RUNX1 [2] = target: RUNX1 (UniProt Q01196); experiment: RUNX1 binding intensity (PBM fluorescence) in presence of ETS1, normalised to RUNX1-only experiment (arbitrary fluorescence units); higher = stronger binding; details: RUNX1 concentration 2 nM; ETS1 concentration 25 nM
Procedure: as §1

ETS1 = target: T1, ETS1 (UniProt P14921); experiment: ETS1 binding intensity (PBM fluorescence) in presence of RUNX1, normalised to ETS1-only experiment (arbitrary fluorescence units); higher = stronger binding; details: ETS1 concentration 1 nM; RUNX1 concentration 25 nM
T1 sequence: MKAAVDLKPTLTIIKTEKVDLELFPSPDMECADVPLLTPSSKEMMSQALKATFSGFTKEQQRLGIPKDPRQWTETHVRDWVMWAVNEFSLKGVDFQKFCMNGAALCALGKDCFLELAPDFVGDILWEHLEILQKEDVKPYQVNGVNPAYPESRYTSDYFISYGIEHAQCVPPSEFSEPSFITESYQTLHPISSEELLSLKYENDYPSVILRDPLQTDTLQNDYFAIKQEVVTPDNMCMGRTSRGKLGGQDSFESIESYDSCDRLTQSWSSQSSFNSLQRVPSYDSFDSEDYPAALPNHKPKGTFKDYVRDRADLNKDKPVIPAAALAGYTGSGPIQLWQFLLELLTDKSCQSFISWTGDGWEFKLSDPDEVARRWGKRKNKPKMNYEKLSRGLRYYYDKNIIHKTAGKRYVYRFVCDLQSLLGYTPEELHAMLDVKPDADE
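For RUNX1 binding intensity (PBM fluorescence) in presence of ETS1, normalised to RUNX1-only experiment in this document: Full-length recombinant human ETS1 or RUNX1 bound to double-stranded 36-bp genomic probes on microarrays, detected by protein-specific primary antibody and Alexa488 secondary, spot fluorescence as median of four replicate spots.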
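For RUNX1 binding intensity (PBM fluorescence), RUNX1 alone in this document: Full-length recombinant human RUNX1 bound to double-stranded 36-bp genomic probes on a high-density microarray, scored as Alexa488 fluorescence per spot via anti-RUNX1 antibody, median of four replicate spots.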

Sequence of RUNX1 (Q01196 whole entry): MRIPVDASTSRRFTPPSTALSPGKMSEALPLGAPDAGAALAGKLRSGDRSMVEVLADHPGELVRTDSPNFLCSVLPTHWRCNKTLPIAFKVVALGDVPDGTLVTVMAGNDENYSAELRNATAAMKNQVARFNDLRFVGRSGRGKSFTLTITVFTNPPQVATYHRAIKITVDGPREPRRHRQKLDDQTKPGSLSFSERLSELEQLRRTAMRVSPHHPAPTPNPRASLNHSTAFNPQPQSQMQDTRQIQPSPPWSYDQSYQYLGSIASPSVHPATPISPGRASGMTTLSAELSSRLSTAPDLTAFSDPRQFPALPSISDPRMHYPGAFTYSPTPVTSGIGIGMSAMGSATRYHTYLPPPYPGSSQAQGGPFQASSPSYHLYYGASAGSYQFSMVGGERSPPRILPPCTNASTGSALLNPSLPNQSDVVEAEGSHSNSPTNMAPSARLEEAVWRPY

## CCCCTCCCTGCTTCCTGTGTGGTGAGGGGTGATCAG
RUNX1 [1]
  RUNX1 binding intensity: 782
RUNX1 [2]
  RUNX1 binding intensity: 1870

## TTACCCCGGCGGAACGGAGGCCTGCGGTCGCGGCGG
RUNX1 [1]
  RUNX1 binding intensity: 941
RUNX1 [2]
  RUNX1 binding intensity: 1210

## CCCATCCATCCGCCTCCAAAGTAACCTCAAGAATTT
RUNX1 [1]
  RUNX1 binding intensity: 2140
RUNX1 [2]
  RUNX1 binding intensity: 2490

## CTCCCGGACGCTAACGTCTGGCAAACCACATTGCCC
RUNX1 [1]
  RUNX1 binding intensity: 993
RUNX1 [2]
  RUNX1 binding intensity: 857

## TTACCCCAGGAAAAGCCTCCTCACCGCAGTGACCAG
RUNX1 [1]
  RUNX1 binding intensity: 998
RUNX1 [2]
  RUNX1 binding intensity: 905

## CCGCCCCCGGACGGTCACAGCACCCAAACCGCAGGC
RUNX1 [1]
  RUNX1 binding intensity: 2740
RUNX1 [2]
  RUNX1 binding intensity: 3240

## CCCATTTCCGAGAGTGGCAGGGCTGGGCGCGGTGGG
RUNX1 [1]
  RUNX1 binding intensity: 978
RUNX1 [2]
  RUNX1 binding intensity: 1420

## AATCGCGCAGTTCCGCAGCTGCCGCCCCACAACCGT
RUNX1 [1]
  RUNX1 binding intensity: 863
RUNX1 [2]
  RUNX1 binding intensity: 960

## CCTCCGGAACGGCGCGGGGGATTGTGGGGTGTAGGG
RUNX1 [1]
  RUNX1 binding intensity: 910
RUNX1 [2]
  RUNX1 binding intensity: 761

## GACAGTTTTCCGGCCTAGTTTGCGGCTGCTCCTGCC
RUNX1 [1]
  RUNX1 binding intensity: 830
RUNX1 [2]
  RUNX1 binding intensity: 2440

## ACAGACAGCATCCTGAGCTCGTGGTTAGAACACCCT
RUNX1 [1]
  RUNX1 binding intensity: 841
RUNX1 [2]
  RUNX1 binding intensity: 985

## TTAACTCCACGGAAGAATAAACCACCACCGCTCACC
RUNX1 [1]
  RUNX1 binding intensity: 1080
RUNX1 [2]
  RUNX1 binding intensity: 908

## GAGGGAGCAGTTCCGGGTGCGGTGCGCGCCAGGGGC
RUNX1 [1]
  RUNX1 binding intensity: 1650
RUNX1 [2]
  RUNX1 binding intensity: 2060

## CCCAGAGCTTCCGATTGGCTCTTCTGTGGTGGCGGG
RUNX1 [1]
  RUNX1 binding intensity: 1010
RUNX1 [2]
  RUNX1 binding intensity: 1170

## TTACTTCCTGAGGGTGCACAGGCTGTGGTCGTCTAT
RUNX1 [1]
  RUNX1 binding intensity: 760
RUNX1 [2]
  RUNX1 binding intensity: 2070

## CAACCCAAGGGGATGTGCTCACTGCGGTGAGGAGGC
RUNX1 [1]
  RUNX1 binding intensity: 806
RUNX1 [2]
  RUNX1 binding intensity: 893

## ATGGTCCAGGAAGATAAGGGCTGAAAACCACCCACT
RUNX1 [1]
  RUNX1 binding intensity: 857
RUNX1 [2]
  RUNX1 binding intensity: 824

## CAAGGAGGCTTCCTGCGTGGGGCCGCAGAGCGAGTC
RUNX1 [1]
  RUNX1 binding intensity: 658
RUNX1 [2]
  RUNX1 binding intensity: 869

## CCAGCGGAAAGCCGGTCAGGGGGAACCGCGGCGGGG
RUNX1 [1]
  RUNX1 binding intensity: 893
RUNX1 [2]
  RUNX1 binding intensity: 758

## CAGTGTTCCGCGTCCGGGGGTTTGTGGGAGTTGCCT
RUNX1 [1]
  RUNX1 binding intensity: 989
RUNX1 [2]
  RUNX1 binding intensity: 1120

## TATCGACAAAAGTTCCGGCCCGCGGTAGCGGAGGGA
RUNX1 [1]
  RUNX1 binding intensity: 879
RUNX1 [2]
  RUNX1 binding intensity: 970

## GTGCCTTTTCATGTGGGATGTGGCTTCAAGGAGACC
RUNX1 [1]
  RUNX1 binding intensity: 911
RUNX1 [2]
  RUNX1 binding intensity: 822

## TTTGTTGTTCCGGGTGCGAGGCGGCCGCAGCTTCCA
RUNX1 [1]
  RUNX1 binding intensity: 1090
RUNX1 [2]
  RUNX1 binding intensity: 1180

## TCTGGCTGGGTGTTGGGATGTGGTTAACCGGGTTGG
RUNX1 [1]
  RUNX1 binding intensity: 797
RUNX1 [2]
  RUNX1 binding intensity: 876

## TCTGTTCTTCCTTTTCCTGTGCGGTGTGCCCCAAAC
RUNX1 [1]
  RUNX1 binding intensity: 1530
RUNX1 [2]
  RUNX1 binding intensity: 2810

## ACCACACTTCCCAGGAGTCTCTGCGGCCGCGCGGAG
RUNX1 [1]
  RUNX1 binding intensity: 938
RUNX1 [2]
  RUNX1 binding intensity: 801

## TGCGAGGTTGCCAGGAAACCGCGAAGCCGAGGTCCC
RUNX1 [1]
  RUNX1 binding intensity: 1120
RUNX1 [2]
  RUNX1 binding intensity: 1530

## CCATTTCCCCCATCACTTTGAATTGTGGTTCTTCTC
RUNX1 [1]
  RUNX1 binding intensity: 1590
RUNX1 [2]
  RUNX1 binding intensity: 2920

## AACTCCTGGCCGGAACGGCACAGACCGCACTCCCGC
RUNX1 [1]
  RUNX1 binding intensity: 938
RUNX1 [2]
  RUNX1 binding intensity: 917

## GGCGACCAGCTCCGGAAAGCGCGGTGGGGACGCGCT
RUNX1 [1]
  RUNX1 binding intensity: 805
RUNX1 [2]
  RUNX1 binding intensity: 865

## TCCACAGCCGGTTCCGGCCGGTTCCCACAAGCCCCT
RUNX1 [1]
  RUNX1 binding intensity: 844
RUNX1 [2]
  RUNX1 binding intensity: 1130

## TAGGCGGAAAGCCCGCTAGCCTAAACCACAGAGGGT
RUNX1 [1]
  RUNX1 binding intensity: 896
RUNX1 [2]
  RUNX1 binding intensity: 872

## CTTCTTCCTGCTGAGACTGATACAGCCCGCAAAGCT
RUNX1 [1]
  RUNX1 binding intensity: 994
RUNX1 [2]
  RUNX1 binding intensity: 1800

## GTTGGTCGCGCGCCTTCCTGCGGCTAAGATGGCGAC
RUNX1 [1]
  RUNX1 binding intensity: 749
RUNX1 [2]
  RUNX1 binding intensity: 923

## AGCTCTAAGGTTCCGCCTGCGGGCAGCAAGCGGAGG
RUNX1 [1]
  RUNX1 binding intensity: 920
RUNX1 [2]
  RUNX1 binding intensity: 902

## AGGCCAGACGCCTTCCGTGGTTTACGGTGAGGGTGG
RUNX1 [1]
  RUNX1 binding intensity: 884
RUNX1 [2]
  RUNX1 binding intensity: 799

## ACCAGAACTAAAGCGGATAGCGGTTAGAAACGCCCA
RUNX1 [1]
  RUNX1 binding intensity: 872
RUNX1 [2]
  RUNX1 binding intensity: 952

## CCACCATCTTTCCGGCTCCCTCGCGACCACCACGAC
RUNX1 [1]
  RUNX1 binding intensity: 1410
RUNX1 [2]
  RUNX1 binding intensity: 1970

## TTCATAAAGGAGAGGAAACCTGACCACGACAGAAAG
RUNX1 [1]
  RUNX1 binding intensity: 897
RUNX1 [2]
  RUNX1 binding intensity: 754

## TTTCTTCTGATCTTCCTCCCCGCACGTCTGCACAGG
RUNX1 [1]
  RUNX1 binding intensity: 1220
RUNX1 [2]
  RUNX1 binding intensity: 1020

## ATTGCTTCCGACGCTACTCCTGCCGGGTCACCACAG
RUNX1 [1]
  RUNX1 binding intensity: 785
RUNX1 [2]
  RUNX1 binding intensity: 1020

## AAACTACACCTCAGAGGATGTGGTTCCTTCTCTCAT
RUNX1 [1]
  RUNX1 binding intensity: 854
ETS1
  ETS1 binding intensity: 1730
RUNX1 [2]
  RUNX1 binding intensity: 946

## AGCAGGGCTCGCCGGGAAATGTGGTTTCTCCAGCCG
RUNX1 [1]
  RUNX1 binding intensity: 843
RUNX1 [2]
  RUNX1 binding intensity: 952

## TGTCTCATTTCCTGTAGGTAACAGGCACCACAATAG
RUNX1 [1]
  RUNX1 binding intensity: 968
ETS1
  ETS1 binding intensity: 1470
RUNX1 [2]
  RUNX1 binding intensity: 1780

## ACCCGGATGTCGTTGGGCAGGAACTGCGGTGAGGGC
RUNX1 [1]
  RUNX1 binding intensity: 829
ETS1
  ETS1 binding intensity: 7980
RUNX1 [2]
  RUNX1 binding intensity: 1490

## CTACCGGAAATGCAGCACCACGTAAAATGCGGTCGG
RUNX1 [1]
  RUNX1 binding intensity: 912
ETS1
  ETS1 binding intensity: 15800
RUNX1 [2]
  RUNX1 binding intensity: 2050

## GAGTCTACAGCGGAAGCCACCACATGCCCCACCCCC
RUNX1 [1]
  RUNX1 binding intensity: 904
ETS1
  ETS1 binding intensity: 5330
RUNX1 [2]
  RUNX1 binding intensity: 1200

## CAGATCCGGCGTGGACGAAGCTCGGGAACCACAACA
RUNX1 [1]
  RUNX1 binding intensity: 798
ETS1
  ETS1 binding intensity: 456
RUNX1 [2]
  RUNX1 binding intensity: 1150

## CGCCTCATTTCCTGTGCAACTGCGGTAAAAATAGGA
RUNX1 [1]
  RUNX1 binding intensity: 1630
ETS1
  ETS1 binding intensity: 5000
RUNX1 [2]
  RUNX1 binding intensity: 4630

## GAAACGTCACCCAGAGGAAACCCACAAGGGGCGTGG
RUNX1 [1]
  RUNX1 binding intensity: 875
RUNX1 [2]
  RUNX1 binding intensity: 836

## AACAAACCGGATGGGGTTGCCACCCGCAATCTTGTC
RUNX1 [1]
  RUNX1 binding intensity: 826
ETS1
  ETS1 binding intensity: 5130
RUNX1 [2]
  RUNX1 binding intensity: 2140

## CTGAAGAGGAAATGTATTCCTCATGTTGTGGTTGGC
RUNX1 [1]
  RUNX1 binding intensity: 860
ETS1
  ETS1 binding intensity: 1980
RUNX1 [2]
  RUNX1 binding intensity: 878

## AACTAAGTGCAGGGGAAGTTGTGGTTATTTTTTACC
RUNX1 [1]
  RUNX1 binding intensity: 1270
ETS1
  ETS1 binding intensity: 3360
RUNX1 [2]
  RUNX1 binding intensity: 1760

## CTCTTTCACAAAGGAAATGGAAACCACAAAGAGGAC
RUNX1 [1]
  RUNX1 binding intensity: 1820
ETS1
  ETS1 binding intensity: 14700
RUNX1 [2]
  RUNX1 binding intensity: 3930

## GATGAAAGAGGAAGTTCTCAAACCACCTTGCCAGTG
RUNX1 [1]
  RUNX1 binding intensity: 768
ETS1
  ETS1 binding intensity: 1490
RUNX1 [2]
  RUNX1 binding intensity: 1110

## TTGTTCCACCCCCGCGGAAACCGCTGCTCGCTGGGC
RUNX1 [1]
  RUNX1 binding intensity: 913
RUNX1 [2]
  RUNX1 binding intensity: 965
